We go through eight molecules from PubChem BioAssay (NCI).

This is part of a sample that, as a whole, favours compounds with a hit. Of some 83,000 tested, about 20% had one in any assay.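 How to read the values: 0–100, growth inhibition (40 = 60% inhibited); 0, no net growth; -100 to 0, cell death (-40 = 40% of starting cells died; -100 = all dead).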 Values without a mark were called inactive. Calls of active or inactive are those of the source. How the source made its calls: active means growth percent below 10; inactive means the rest.

Some test systems named below: NCI-H23 lung; NCI-H226 lung; NCI-H322M lung; HOP-62 NSCLC; NCI-H460 lung; HOP-92 NSCLC; A549/ATCC NSCLC; 786-0 renal; COLO 205 colon; DU-145 prostate; K-562 leukemia; MALME-3M melanoma; MDA-MB-231 breast; RXF 393 renal; SF-268 CNS; SF-295 CNS; SF-539 CNS; UACC-257 melanoma; M14 melanoma.
Common to all, as to experiment: NCI-60 one-dose screen, 48 h (100 = growth as untreated, 0 = no growth, -100 = all killed)
Settings in all cases: 10 µM unless noted

Take `CCCCN(CCCC)Cc1c(C)[nH]c2cc(OC)ccc2c1=O`: the growth is 107% with NCI-H23 lung; 103% in the assay on NCI-H226 lung; 113% in the assay on NCI-H322M lung; 88.9% in the assay with HOP-62 NSCLC; 103% with NCI-H460 lung; 65.3% in the assay on HOP-92 NSCLC. Also, the growth was 95.4% in the assay on A549/ATCC NSCLC; 105% with 786-0 renal; 101% in the assay with COLO 205 colon; 106% in the assay with DU-145 prostate; 98% in the assay with K-562 leukemia; 98% in the assay with MALME-3M melanoma. The growth with MDA-MB-231 breast was 104%; in the assay on RXF 393 renal, 108%; with SF-268 CNS, 95.5%; in the assay with SF-295 CNS, 98.3%; in the assay on SF-539 CNS, 110%; in the assay with UACC-257 melanoma, 94.5%. In addition, in the assay with M14 melanoma, the growth was 102%.

As to `Nc1cc2ccncc2c2ccccc12`, the growth was 67.7% with NCI-H23 lung; 44% in the assay on NCI-H226 lung; 61.7% in the assay with NCI-H322M lung; 79.6% in the assay on HOP-62 NSCLC; 58.2% in the assay with NCI-H460 lung; 73.9% in the assay on HOP-92 NSCLC. The growth with A549/ATCC NSCLC is 89.4%; in the assay on 786-0 renal, 78.1%; in the assay with COLO 205 colon it was 61.6%; with DU-145 prostate it was 75.4%; with K-562 leukemia it was 112%; in the assay with MALME-3M melanoma, 97.6%. Also, the growth was 64.1% in the assay with MDA-MB-231 breast; 81.5% with RXF 393 renal; 75.6% with SF-268 CNS; 69.3% in the assay on SF-295 CNS; 79.1% in the assay on SF-539 CNS; 103% in the assay with UACC-257 melanoma. Further, in the assay with M14 melanoma, the growth is 94.7%.

In the case of `CC1=C(C)C(=O)OC([C@](C)(O)[C@]2(O)CC[C@@]3(O)[C@@H]4C[C@H]5O[C@]56CC=CC(=O)[C@]6(C)[C@H]4CC[C@]23COC(=O)c2ccc(C)o2)C1` (stereo partly specified), the growth was -45% (active) in the assay with NCI-H23 lung; -20.9% (active) with NCI-H226 lung; -63% (active) in the assay with NCI-H322M lung; -73.8% (active) in the assay on HOP-62 NSCLC; -57.1% (active) in the assay with NCI-H460 lung; -58.7% (active) with HOP-92 NSCLC. Also, the growth was -64.1% (active) with 786-0 renal; -72.1% (active) in the assay with COLO 205 colon; -92.1% (active) in the assay with DU-145 prostate; 1.46% (active) with K-562 leukemia; -85% (active) in the assay with MALME-3M melanoma; -54.8% (active) with MDA-MB-231 breast. The growth with RXF 393 renal was -88.8% (active); in the assay on SF-268 CNS it was -55.8% (active); in the assay with SF-295 CNS, -24.5% (active); in the assay with SF-539 CNS, -91.2% (active); in the assay with UACC-257 melanoma, -58.7% (active); in the assay on M14 melanoma, -0.794% (active).

On to `O=C1OC2C(I)C3CC2C1C3c1ccccc1` (stereo unspecified), for which the growth in the assay with NCI-H23 lung is 94.8%; in the assay on NCI-H226 lung, 105%; with NCI-H322M lung, 139%; in the assay with HOP-62 NSCLC it was 88.9%; in the assay with NCI-H460 lung it was 117%; with HOP-92 NSCLC it was 93.7%. Moreover, the growth is 110% in the assay with A549/ATCC NSCLC; 95.2% in the assay with 786-0 renal; 125% in the assay with COLO 205 colon; 107% with DU-145 prostate; 104% in the assay on K-562 leukemia; 136% in the assay on MALME-3M melanoma. Moreover, the growth was 96.8% with MDA-MB-231 breast; 113% in the assay with RXF 393 renal; 106% in the assay with SF-268 CNS; 172% with SF-295 CNS; 94.1% in the assay with SF-539 CNS; 121% in the assay with UACC-257 melanoma. Further, the growth in the assay on M14 melanoma was 101%.

As for `NC1=CC(=O)C(=O)c2ccccc21`, the growth in the assay with NCI-H23 lung is 72.7%; in the assay with NCI-H226 lung, 98.1%; in the assay with NCI-H322M lung, 102%; in the assay with HOP-62 NSCLC, 98.2%; in the assay on NCI-H460 lung, 106%; with HOP-92 NSCLC, 106%. The growth with A549/ATCC NSCLC is 112%; in the assay on 786-0 renal, 92.8%; in the assay on COLO 205 colon, 117%; with DU-145 prostate, 102%; in the assay with K-562 leukemia, 71%; in the assay with MALME-3M melanoma it was 45.7%. The growth in the assay on MDA-MB-231 breast was 77.5%; with RXF 393 renal, 100%; in the assay with SF-268 CNS, 93.3%; in the assay on SF-295 CNS, 80.7%; in the assay on UACC-257 melanoma, 51.5%; in the assay with M14 melanoma, 68.1%.

As for `O=C1Nc2ccccc2C12CC(c1ccccc1)=NN2` (stereo unspecified), the growth is 70% with NCI-H23 lung; 79.3% in the assay with NCI-H226 lung; 66.3% in the assay on NCI-H322M lung; 58.6% with HOP-62 NSCLC; 33.2% in the assay with NCI-H460 lung; 59.2% in the assay on HOP-92 NSCLC. Further, the growth was 39.3% in the assay with A549/ATCC NSCLC; 61.7% in the assay on 786-0 renal; 31.4% in the assay on COLO 205 colon; 88.1% with DU-145 prostate; 18.5% in the assay on K-562 leukemia; 40.1% in the assay on MALME-3M melanoma. Also, the growth with MDA-MB-231 breast is 55.4%; in the assay on RXF 393 renal it was 90.6%; in the assay on SF-268 CNS, 67.1%; in the assay on SF-539 CNS it was 47%; with M14 melanoma it was 38.1%.

For the molecule `COC(=S)SCN(CSC(=S)OC)c1ccc(Cl)cc1`, the growth with NCI-H23 lung is 80%; in the assay on NCI-H226 lung, 69.9%; with NCI-H322M lung it was 76.1%; in the assay on HOP-62 NSCLC, 76.9%; with NCI-H460 lung it was 87%; in the assay with HOP-92 NSCLC it was 74.7%. In addition, the growth in the assay with A549/ATCC NSCLC was 81.6%; in the assay with 786-0 renal it was 94.3%; in the assay on COLO 205 colon it was 111%; with DU-145 prostate, 110%; in the assay on K-562 leukemia it was 90.1%; with MALME-3M melanoma it was 75.1%. Further, the growth is 66.1% in the assay with MDA-MB-231 breast; 95.3% with RXF 393 renal; 94.2% in the assay on SF-268 CNS; 84.8% in the assay with SF-295 CNS; 84.8% with SF-539 CNS; 77% in the assay on M14 melanoma.

As for `COc1ccc(-c2nc(Nc3cc(C)[nH]n3)c3ccccc3n2)cc1`, the growth with NCI-H23 lung is 60.2%; in the assay on NCI-H226 lung, 41.2%; with NCI-H322M lung, 78.1%; in the assay on HOP-62 NSCLC, 43.2%; in the assay on NCI-H460 lung, 28.5%; in the assay with HOP-92 NSCLC, 3.24% (active). Besides, the growth in the assay on A549/ATCC NSCLC is 23.9%; with 786-0 renal it was 50%; with COLO 205 colon, 3.04% (active); in the assay on DU-145 prostate it was 61%; in the assay on K-562 leukemia, 24.2%; in the assay on MALME-3M melanoma it was 79.9%. Moreover, the growth in the assay on MDA-MB-231 breast was 65.3%; in the assay on SF-268 CNS, 37.3%; in the assay on SF-295 CNS, 48.8%; with SF-539 CNS, 15%; in the assay with UACC-257 melanoma, 52%; in the assay with M14 melanoma it was 60.4%.
